Reference: PubChem BioAssay (NCATS)
Results filed as inconclusive are left out. The source made the active and inactive calls. Unless noted, calls come from the whole dose curve; as a rule, active = well fitted curve in either direction with a large enough effect (not every such curve was filed as active); inconclusive = small, poorly fitted or top-dose-only effect, or another doubt; inactive = flat fitted curve, though single readings scatter.

Tests used:
[1] = biological target: Lysosomal acid glucosylceramidase (Homo sapiens) (UniProt P04062); assay: Glucocerebrosidase-p2 (AID 348; in the data active = potency below about 10 µM; note: potency is the fitted concentration of half-maximal effect); details: purified GBA, blue fluorogenic substrate, 40 min
Procedure, shortened: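 Compounds titrated from 0.6 nM upwards against 0.2 nM enzyme in pH 5.9 citric acid/KH2PO4, taurocholate, tween-20; blue fluorogenic substrate 80 uM, 40 min room temperature, stopped and read Ex 365/Em 440 for AC50.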

[2] = AP1 Signaling Pathway (AID 357); details: ME-180 AP-1-bla reporter, EGF-induced, beta-lactamase ratio, 5 h; at 7.69 µM (top of the series) unless noted;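 note: ME-180 reporter cells stimulated with EGF at its EC50 level; % is set by controls: 0 for no effect and ±100 for the full control effect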
Procedure, shortened: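 Modulation of EGF-driven AP-1 transcription was assessed with a beta-lactamase reporter in ME-180 cells. Compound and EC50 EGF were co-incubated 5 hours at 37 °C before 2.5-hour CCF4 loading at room temperature and dual-emission reading.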

[3] = biological target: Cytochrome P450 1A2 (Homo sapiens) (UniProt P05177); assay: p450-cyp1a2 (AID 410; calls by dose curve; note: potency is the fitted concentration of half-maximal effect;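 for activity change, negative = inhibition: -100% = full effect of reference inhibitor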); details: recombinant CYP1A2, luciferin-ME demethylation, luminescence; series mostly up to 57 µM
Procedure, shortened: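 Human CYP1A2 (20nM) demethylated Luciferin-ME at its Km (100uM) in 100mM KPO4. After 10 min compound preincubation, NADPH regeneration ran the reaction 60 min at room temperature. Luciferin was read by luminescence, normalized to 57 uM furafylline.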

[4] = NFAT Signaling Pathway (AID 444); details: Jurkat NFAT-bla M1, carbachol, beta-lactamase ratio, 5 h; at 7.69 µM (top of the series) unless noted;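 note: carbachol stimulus at about its EC50 of 1 µM final; % is set by controls: 0 for no effect and ±100 for the full control effect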
Procedure, shortened: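 Jurkat cells carrying an NFAT-driven β-lactamase reporter and co-transfected muscarinic M1 receptor were treated with compound plus carbachol (1 uM final, an EC50 level) for 5 h at 37 °C. CCF4 loading followed for 1 h at RT; 460/530 nm ratio gave %activity.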

[5] = Stat Signaling Pathway (AID 446); details: ME-180 SIE beta-lactamase reporter, IL-6 stimulated, 5 h; at 7.69 µM (top of the series) unless noted;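 note: ME-180 cervical cancer cells given 40 pM IL-6 alongside compound; SIE-controlled beta-lactamase reporter measured as 460/530 nm FRET emission ratio; % is set by controls: 0 for no effect and ±100 for the full control effect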
Procedure, shortened: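 Screening format detects activators and inhibitors alike: ME-180 SIE-bla cells stimulated at 40 pM IL-6 for 5 hrs with compound, then dual-emission beta-lactamase read at 405 nm excitation.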

[6] = biological target: Mitogen-activated protein kinase 10 (Mus musculus) (UniProt Q61831); assay: JNK3 AlphaScreen Assay (AID 530); details: JNK3 lysate, c-Jun phosphorylation; series mostly up to 57.1 µM;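 note: kinase came from lysate of stimulated human HepG2 cells; signal reports phosphorylation of biotinylated GST-cJun 1-79 at Ser73 with 10 µM ATP; % is set by controls: 0 for no effect and ±100 for the full control effect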
Procedure, shortened: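 JNK3 came from HepG2 lysates pre-activated with IL-1beta and TNF-alpha and phosphorylated biotinylated GST-cJun (1-79) at 10 uM ATP, pH 7.6, room temperature. Compounds were titrated. AlphaScreen signal used anti-phospho-cJun (Ser73) antibody.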

[7] = biological target: 3',5'-cyclic-AMP phosphodiesterase 4B (Homo sapiens) (UniProt Q07343); assay: qHTS Assay for Inhibitors of PDE-IV (AID 607; active = well fitted activation curve with a large enough effect in the main read-out, with a control signal flat, not every such curve was filed as active; note: % of control where 0% means no effect); details: HEK293 ACTOne CNG channel cells, membrane potential fluorescence; series mostly up to 22.9 µM
Procedure, shortened: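 The readout is membrane depolarisation from a cAMP-sensing CNG channel, detected with a potential dye at ex 535/em 590. Cells were HEK293-derived (endogenous PDE-IV) at 1000 cells/well, titrated up to 22.9 uM final.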

[8] = biological target: Cytochrome P450 3A4 (Homo sapiens) (UniProt P08684); assay: qHTS Assay for Activators of Cytochrome P450 3A4 (AID 885; active = well fitted curve in the direction sought with a large enough effect; an effect the other way counts as inactive or inconclusive; note: nearly all actives have a fitted effect of over 65% in size); details: recombinant CYP3A4, Luciferin-PPXE luminescence, 60 min; series mostly up to 57.1 µM
Procedure, shortened: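 Steps: enzyme/substrate mix dispensed; compound added, 10 min RT; NADPH regeneration solution added, 60 min RT; luciferin detection buffer stops reaction; 20 min later luminescence measured.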

[9] = biological target: Cytochrome P450 2D6 (Homo sapiens) (UniProt P10635); assay: qHTS Assay for Inhibitors and Substrates of Cytochrome P450 2D6 (AID 891; active = well fitted curve in the direction sought with a large enough effect; an effect the other way counts as inactive or inconclusive; note: potency is the fitted concentration of half-maximal effect; nearly all actives have a fitted effect of over 60% in size); details: recombinant CYP2D6, luciferin-ME EGE luminescence; series mostly up to 57.1 µM
Procedure, shortened: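 Human CYP2D6 (5 nM) with 30 uM Luciferin-ME EGE (at Km) in 100 mM KPO4, compound preincubated 10 min, then NADPH regeneration system for 60 min at room temperature. Luciferin read by luminescence; normalized to 1.43 uM quinidine.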

[10] = qHTS Assay for Lipid Storage Modulators (AID 1519; calls by dose curve); details: Drosophila S3 cells, BODIPY lipid droplet/cell ratio, laser cytometry, cells loaded with oleic acid; for activity change, negative = inhibition: at 57.5 µM (top of the series)
Procedure, shortened: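 Cells seeded at 5,000 per well were treated with compounds over a concentration series and loaded with oleic acid (400 uM, as added). Lipid droplet fluorescence (488 nm excitation, 500-530 nm channel) was read by laser-scanning cytometry and normalized to 20 uM Triacsin C.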

[11] = Primary qHTS for small molecule stabilizers of the endoplasmic reticulum resident proteome: Secreted ER Calcium Modulated Protein (SERCaMP) assay (AID 1508630; active = well fitted curve in the direction sought with a large enough effect; an effect the other way counts as inactive or inconclusive; note: % is set by controls: 0 for no effect and ±100 for the full control effect); details: SH-SY5Y GLuc-SERCaMP (Gaussia luciferase released on ER calcium loss) secretion, thapsigargin, luminescence; series mostly up to 38.4 µM
Procedure, shortened: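 GLuc-SERCaMP-expressing SH-SY5Y cells, pretreated 16 h with compound, are challenged with thapsigargin to empty ER calcium stores; after 4 h, coelenterazine is added directly to the medium and luminescence is imaged.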

[12] = biological target: Glucocorticoid receptor (Homo sapiens) (UniProt P04150); assay: GR-EFC Redistribution (AID 451; calls by dose curve; note: potency is the fitted concentration of half-maximal effect); details: CHO-K1 GR-EFC translocation, beta-gal luminescence, 2 h
Procedure, shortened: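 CHO-K1 cells stably expressing nuclear-localized β-gal enzyme acceptor and GR fused C-terminally to the enzyme donor fragment; ligand-driven nuclear translocation restores β-gal by complementation. Compounds titrated up to 46 uM final, 2 h at 37 °C; luminescence read.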

[13] = biological target: Cytochrome P450 2C19 (Homo sapiens) (UniProt P33261); assay: qHTS Assay for Inhibitors and Substrates of Cytochrome P450 2C19 (AID 899; active = well fitted curve in the direction sought with a large enough effect; an effect the other way counts as inactive or inconclusive; note: potency is the fitted concentration of half-maximal effect; nearly all actives have a fitted effect of over 60% in size); details: recombinant CYP2C19, luciferin-H EGE luminescence; series mostly up to 57.1 µM
Procedure, shortened: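 In 50mM KPO4, the reaction held 5nM enzyme and KM-level (10uM) Luciferin-H EGE; it ran 60 min at 37C after NADPH regeneration and a 10 min compound preincubation. Luminescence values were scaled to 57uM ketoconazole as complete inhibition.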

[14] = biological target: Glucocorticoid receptor (Homo sapiens) (UniProt P04150); assay: GR-GFP Redistribution (AID 450;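 active = compounds whose dose series gives a full or clear partial fitted curve of increased nuclear translocation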; note: potency is the fitted concentration of half-maximal effect); details: U2OS GR-GFP nuclear translocation, laser cytometry, 2 h
[15] = biological target: Cytochrome P450 2C9 (Homo sapiens) (UniProt P11712); assay: qHTS Assay for Inhibitors and Substrates of Cytochrome P450 2C9 (AID 883; active = well fitted curve in the direction sought with a large enough effect; an effect the other way counts as inactive or inconclusive; note: % is set by controls: 0 for no effect and ±100 for the full control effect; nearly all actives have a fitted effect of over 60% in size); details: recombinant CYP2C9, luciferin-H luminescence, 60 min; series mostly up to 57.1 µM
Procedure, shortened: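 CYP2C9 deoxyluciferin hydroxylation, 37C, 60 min with NADPH regeneration; 10nM enzyme, 100uM Luciferin-H (KM). Glo detection reagent stopped reaction; luminescence normalized to sulphaphenazole (57uM) full inhibition.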

[16] = biological target: Cytochrome P450 3A4 (Homo sapiens) (UniProt P08684); assay: qHTS Assay for Inhibitors and Substrates of Cytochrome P450 3A4 (AID 884; active = well fitted curve in the direction sought with a large enough effect; an effect the other way counts as inactive or inconclusive; note: potency is the fitted concentration of half-maximal effect; nearly all actives have a fitted effect of over 50% in size); details: recombinant CYP3A4, Luciferin-PPXE luminescence; series mostly up to 57.1 µM
Procedure, shortened: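 20 nM human CYP3A4 with 25 uM Luciferin-PPXE (at KM) in 200 mM KPO4, preincubated 10 min with compound; NADPH regeneration started a 60 min RT reaction. Luciferin detected by luminescence, normalized to 57 uM ketoconazole as full inhibition.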

[17] = qHTS Assay for Identification of Small Molecule Agonists for Hypoxia Response Element Signaling Pathway (AID 914; active = well fitted activation curve with a large enough effect in the signal ratio, with a control signal flat, not every such curve was filed as active; the % refers to the signal ratio; note: % of control where 0% means no effect); details: ME-180 (cervical carcinoma) HRE-bla reporter, beta-lactamase ratio, CoCl2, 17 h; activation: stronger effect = higher value
Procedure, shortened: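 AC50 values come from titration-series %Activity, taken as the 460/530nm ratio of CCF4 fluorescence (excitation 405nm). CellSensor HRE-bla ME-180 cells were treated 17 hours at 37 C with compound plus an EC50 level of CoCl2.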

[18] = measured here: cell count channel max response
[19] = measured here: lipid channel max response

Chain of Cytochrome P450 3A4 (Homo sapiens) (P08684 whole entry, looked up): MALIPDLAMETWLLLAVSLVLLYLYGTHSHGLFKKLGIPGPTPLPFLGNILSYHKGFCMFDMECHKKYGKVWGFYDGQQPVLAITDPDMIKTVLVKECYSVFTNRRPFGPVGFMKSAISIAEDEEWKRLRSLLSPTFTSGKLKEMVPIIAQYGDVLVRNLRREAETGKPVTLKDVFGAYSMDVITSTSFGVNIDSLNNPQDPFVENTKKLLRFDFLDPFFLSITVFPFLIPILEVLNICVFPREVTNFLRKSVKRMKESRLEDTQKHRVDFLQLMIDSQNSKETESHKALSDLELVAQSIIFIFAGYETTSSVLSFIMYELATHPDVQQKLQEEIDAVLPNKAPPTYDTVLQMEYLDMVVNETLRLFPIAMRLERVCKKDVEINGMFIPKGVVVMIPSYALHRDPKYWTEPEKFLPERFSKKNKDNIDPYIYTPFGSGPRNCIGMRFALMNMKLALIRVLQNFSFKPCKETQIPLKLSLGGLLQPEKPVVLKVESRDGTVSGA
Chain of Lysosomal acid glucosylceramidase (Homo sapiens) (P04062 whole entry, looked up): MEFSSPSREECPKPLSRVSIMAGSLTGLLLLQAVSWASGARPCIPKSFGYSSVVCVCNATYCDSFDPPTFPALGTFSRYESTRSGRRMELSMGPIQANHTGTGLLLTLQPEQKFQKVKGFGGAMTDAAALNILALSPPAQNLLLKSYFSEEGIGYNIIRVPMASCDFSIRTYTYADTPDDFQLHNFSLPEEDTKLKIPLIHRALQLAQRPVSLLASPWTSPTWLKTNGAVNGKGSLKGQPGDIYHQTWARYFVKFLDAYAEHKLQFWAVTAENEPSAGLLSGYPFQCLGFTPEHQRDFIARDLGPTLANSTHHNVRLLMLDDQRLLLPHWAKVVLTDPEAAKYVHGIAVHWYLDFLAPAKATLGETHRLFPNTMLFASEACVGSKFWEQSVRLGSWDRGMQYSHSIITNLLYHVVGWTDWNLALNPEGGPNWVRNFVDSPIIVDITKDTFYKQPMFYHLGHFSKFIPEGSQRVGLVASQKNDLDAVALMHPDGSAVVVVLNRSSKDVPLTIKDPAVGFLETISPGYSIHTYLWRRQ
Chain of Glucocorticoid receptor (Homo sapiens) (P04150 whole entry, looked up, the tested form may be a part): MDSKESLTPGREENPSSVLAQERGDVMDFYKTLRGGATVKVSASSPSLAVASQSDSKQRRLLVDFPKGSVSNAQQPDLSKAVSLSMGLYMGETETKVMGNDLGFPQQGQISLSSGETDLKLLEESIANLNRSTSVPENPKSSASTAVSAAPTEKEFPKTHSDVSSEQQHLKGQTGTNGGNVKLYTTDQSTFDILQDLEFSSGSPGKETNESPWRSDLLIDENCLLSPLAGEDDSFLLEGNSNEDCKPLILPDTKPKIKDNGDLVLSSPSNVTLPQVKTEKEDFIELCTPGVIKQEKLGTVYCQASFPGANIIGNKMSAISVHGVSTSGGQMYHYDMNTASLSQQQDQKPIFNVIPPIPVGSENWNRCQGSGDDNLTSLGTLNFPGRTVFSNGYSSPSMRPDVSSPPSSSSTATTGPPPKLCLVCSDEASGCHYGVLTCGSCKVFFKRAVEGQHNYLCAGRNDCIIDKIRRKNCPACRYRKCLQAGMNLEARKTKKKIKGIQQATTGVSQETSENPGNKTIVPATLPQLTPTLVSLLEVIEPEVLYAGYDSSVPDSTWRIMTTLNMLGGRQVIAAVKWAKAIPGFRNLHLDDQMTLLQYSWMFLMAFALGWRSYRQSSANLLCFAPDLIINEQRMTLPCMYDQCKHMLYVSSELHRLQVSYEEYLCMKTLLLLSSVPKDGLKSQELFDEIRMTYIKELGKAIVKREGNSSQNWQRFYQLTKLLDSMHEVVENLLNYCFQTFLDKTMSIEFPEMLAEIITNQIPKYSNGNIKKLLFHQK
Chain of Cytochrome P450 1A2 (Homo sapiens) (P05177 whole entry, looked up): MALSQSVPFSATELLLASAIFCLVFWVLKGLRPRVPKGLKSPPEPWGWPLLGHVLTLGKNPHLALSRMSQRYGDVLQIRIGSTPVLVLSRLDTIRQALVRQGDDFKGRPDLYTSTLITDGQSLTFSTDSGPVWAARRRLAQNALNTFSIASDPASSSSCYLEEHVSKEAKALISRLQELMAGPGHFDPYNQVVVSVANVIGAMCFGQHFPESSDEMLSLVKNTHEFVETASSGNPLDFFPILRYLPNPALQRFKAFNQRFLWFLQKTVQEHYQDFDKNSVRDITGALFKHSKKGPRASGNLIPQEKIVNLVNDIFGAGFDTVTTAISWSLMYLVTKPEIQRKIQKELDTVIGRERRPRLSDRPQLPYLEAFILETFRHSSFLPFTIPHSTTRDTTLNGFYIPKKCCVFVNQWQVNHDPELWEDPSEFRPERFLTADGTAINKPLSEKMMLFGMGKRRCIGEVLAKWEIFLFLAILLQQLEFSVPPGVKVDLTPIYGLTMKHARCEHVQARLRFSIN
Chain of 3',5'-cyclic-AMP phosphodiesterase 4B (Homo sapiens) (Q07343 whole entry, looked up): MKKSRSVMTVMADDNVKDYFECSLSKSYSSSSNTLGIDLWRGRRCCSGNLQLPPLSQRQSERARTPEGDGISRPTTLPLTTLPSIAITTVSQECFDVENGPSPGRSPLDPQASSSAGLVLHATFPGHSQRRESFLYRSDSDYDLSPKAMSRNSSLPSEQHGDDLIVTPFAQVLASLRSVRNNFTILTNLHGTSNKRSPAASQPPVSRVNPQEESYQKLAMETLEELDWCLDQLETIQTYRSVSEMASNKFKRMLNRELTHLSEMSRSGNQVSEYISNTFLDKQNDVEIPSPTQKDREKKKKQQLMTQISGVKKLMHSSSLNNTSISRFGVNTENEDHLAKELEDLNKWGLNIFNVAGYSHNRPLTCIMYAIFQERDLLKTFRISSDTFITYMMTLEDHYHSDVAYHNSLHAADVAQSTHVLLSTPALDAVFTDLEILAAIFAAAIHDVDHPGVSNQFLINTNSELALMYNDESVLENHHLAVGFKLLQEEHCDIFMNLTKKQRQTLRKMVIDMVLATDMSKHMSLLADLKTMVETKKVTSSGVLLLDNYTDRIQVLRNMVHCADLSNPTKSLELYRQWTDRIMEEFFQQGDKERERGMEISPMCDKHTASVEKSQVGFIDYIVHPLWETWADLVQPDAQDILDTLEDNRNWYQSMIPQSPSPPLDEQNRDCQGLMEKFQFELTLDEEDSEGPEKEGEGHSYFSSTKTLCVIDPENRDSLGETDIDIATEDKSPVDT
Chain of Cytochrome P450 2D6 (Homo sapiens) (P10635 whole entry, looked up): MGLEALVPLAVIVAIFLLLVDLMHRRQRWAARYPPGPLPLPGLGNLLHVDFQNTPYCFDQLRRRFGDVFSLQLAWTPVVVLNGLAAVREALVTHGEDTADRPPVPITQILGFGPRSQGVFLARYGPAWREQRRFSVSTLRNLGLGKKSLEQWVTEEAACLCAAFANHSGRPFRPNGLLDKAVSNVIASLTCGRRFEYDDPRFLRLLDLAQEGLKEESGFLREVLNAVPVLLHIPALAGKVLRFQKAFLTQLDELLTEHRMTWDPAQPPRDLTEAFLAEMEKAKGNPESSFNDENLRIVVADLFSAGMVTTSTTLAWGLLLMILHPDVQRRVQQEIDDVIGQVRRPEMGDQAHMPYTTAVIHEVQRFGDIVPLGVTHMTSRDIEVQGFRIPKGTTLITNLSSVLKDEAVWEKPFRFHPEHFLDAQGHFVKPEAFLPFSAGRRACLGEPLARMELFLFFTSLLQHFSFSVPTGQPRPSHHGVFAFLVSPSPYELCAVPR
Chain of Cytochrome P450 2C19 (Homo sapiens) (P33261 whole entry, looked up): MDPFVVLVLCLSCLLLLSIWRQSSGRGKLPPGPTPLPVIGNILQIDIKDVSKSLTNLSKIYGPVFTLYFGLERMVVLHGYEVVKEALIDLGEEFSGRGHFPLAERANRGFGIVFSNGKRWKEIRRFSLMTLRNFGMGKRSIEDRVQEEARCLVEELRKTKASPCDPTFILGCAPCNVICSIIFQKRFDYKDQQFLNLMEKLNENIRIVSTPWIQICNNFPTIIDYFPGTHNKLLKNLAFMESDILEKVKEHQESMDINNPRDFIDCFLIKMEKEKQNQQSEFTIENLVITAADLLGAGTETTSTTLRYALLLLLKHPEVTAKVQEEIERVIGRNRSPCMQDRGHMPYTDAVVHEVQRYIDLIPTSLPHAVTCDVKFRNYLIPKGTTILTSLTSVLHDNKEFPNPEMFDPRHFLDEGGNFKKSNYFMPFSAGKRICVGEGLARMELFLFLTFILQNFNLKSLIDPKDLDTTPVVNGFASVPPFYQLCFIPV
Chain of Cytochrome P450 2C9 (Homo sapiens) (P11712 whole entry, looked up): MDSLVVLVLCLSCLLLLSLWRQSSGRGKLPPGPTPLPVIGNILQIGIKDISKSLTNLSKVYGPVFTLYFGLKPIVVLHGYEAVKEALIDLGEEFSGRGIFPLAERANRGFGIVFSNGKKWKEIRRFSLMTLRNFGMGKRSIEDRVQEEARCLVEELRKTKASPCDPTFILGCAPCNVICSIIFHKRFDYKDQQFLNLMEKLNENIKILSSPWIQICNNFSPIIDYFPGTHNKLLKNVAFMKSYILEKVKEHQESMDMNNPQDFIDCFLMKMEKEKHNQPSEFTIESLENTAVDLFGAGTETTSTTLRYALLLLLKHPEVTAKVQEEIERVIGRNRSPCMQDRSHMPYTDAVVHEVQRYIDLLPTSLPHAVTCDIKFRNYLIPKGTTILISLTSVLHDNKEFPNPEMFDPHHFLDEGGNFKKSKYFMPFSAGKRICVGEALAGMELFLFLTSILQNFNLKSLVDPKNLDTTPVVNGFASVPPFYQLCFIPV

COCC(=O)N1CCC[C@@]2(CCN(Cc3ccccc3)C2)C1
13.4%: max response [10, 19]
6.62%: max response [10, 18]
inactive: Potency [1] > 11.4 µM | activity change, negative = inhibition [2] -0.884% | Potency [3] | activity change, negative = inhibition [4] 19.9% | activity, negative = inhibition [5] 7.86% | outcome [6] | Potency [7] | Potency [8] | activity change, negative = inhibition [10] 4% | Potency [11]
active: Potency [9] 6.31 µM

Cn1cccc1C(=O)N1CCC2(CCCN(c3ccccc3)C2)CC1
active: Potency [3] 10 µM | Potency [13] 7.94 µM
7.11%: max response [10, 19]
inactive: Potency [1] > 11.4 µM | activity change, negative = inhibition [2] -3.96% | activity change, negative = inhibition [4] 5.63% | activity, negative = inhibition [5] -6.3% | Potency [12] > 46 µM | Potency [7] | Potency [8] | activity change, negative = inhibition [10] 1.89% | Potency [11]
1.38%: max response [10, 18]

O=C(c1cnccn1)N1CCC[C@@]2(CCN(Cc3nccs3)C2)C1
14.2%: max response [10, 18]
inactive: Potency [1] > 11.4 µM | activity change, negative = inhibition [2] -10.4% | Potency [3] | activity change, negative = inhibition [4] 8.21% | activity, negative = inhibition [5] -0.706% | outcome [6] | Potency [7] | Potency [8] | activity change, negative = inhibition [10] 4.59% | Potency [11]
20.9%: max response [10, 19]

Cc1nc2cnc(N(C)C)nc2n(Cc2ccc(F)cc2)c1=O
21.5%: max response [10, 19]
15%: max response [10, 18]
inactive: Potency [1] > 11.4 µM | activity change, negative = inhibition [2] 3.79% | activity change, negative = inhibition [4] 1.01% | Potency [14] > 9.22 µM | Potency [12] > 46 µM | outcome [6] | Potency [15] | Potency [8] | activity change, negative = inhibition [10] 5.88% | Potency [11]
active: Potency [3] 2 µM | Potency [16] 0.0251 µM | Potency [13] 1.58 µM

COc1ccc(C(=O)N2CCC3(CCN(C)CC3)CC2)cc1
8.31%: max response [10, 18]
12.9%: max response [10, 19]
inactive: Potency [1] > 11.4 µM | activity change, negative = inhibition [2] -25.4% | Potency [3] | activity change, negative = inhibition [4] -8.24% | activity, negative = inhibition [5] 2.9% | Potency [12] > 46 µM | outcome [6] | Potency [7] | activation [17] 5.39% | activity change, negative = inhibition [10] 3.67% | Potency [11]

O=C(c1cnccn1)N1CCC[C@@]2(CCN(Cc3cc(C(F)(F)F)cc(C(F)(F)F)c3)C2)C1
inactive: Potency [1] > 11.4 µM | activity change, negative = inhibition [2] -16.9% | Potency [3] | activity change, negative = inhibition [4] 16.8% | activity, negative = inhibition [5] 2.8% | outcome [6] | Potency [7] | Potency [8] | activity change, negative = inhibition [10] 4.01% | Potency [11]
20.7%: max response [10, 19]
active: Potency [16] 7.94 µM | Potency [9] 3.16 µM
14.7%: max response [10, 18]

COc1ccc(-c2nc3cnc(N4CCNCC4)nc3n(Cc3ccc(F)cc3)c2=O)cc1
active: activity change, negative = inhibition [2] 83.5% [activator] | activity change, negative = inhibition [4] 88% [activator]
inactive: Potency [1] > 11.4 µM | Potency [3] | Potency [14] > 9.22 µM | Potency [12] > 46 µM | outcome [6] | Potency [15] | Potency [8] | activity change, negative = inhibition [10] 4.56% | Potency [11]
15.2%: max response [10, 18]
24.4%: max response [10, 19]
